Molecules are shown by their SMILES. Compounds without any hit were thinned out: in the full panel of roughly 83,000, 20% have a hit.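 Results are percent growth after 48 hours of single-concentration exposure. 100 means growth as in untreated cells, lower positive values show inhibition; negative values down to -100 show cell death.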 Values without a mark were called inactive. Activity calls are given as the source filed them. The calls were made as follows: active = growth percent below 10; inactive = the rest.

This test relates to SN12C renal. Briefly: NCI-60 one-dose screen, 48 h (100 = growth as untreated, 0 = no growth, -100 = all killed). To be noted: 10 µM unless noted.
For the compound `Cn1cc(-c2csc(-c3ccc(Cl)cc3)n2)c2cccnc21`, the growth is -42.7% [100 µM] (active).
The figure for `COc1cc(-c2nc(SCCC(C)C)nc(Nc3ccccc3Cl)c2C#N)cc(OC)c1OC` is 90%; for `CCn1c(=S)[nH]c2c(=O)n(C)c(=O)n(C)c21` it is 101%; for `c1ccc(CNc2c3ccccc3nc3ccccc23)cc1` it is 37.5%.
As to `COCCn1c(-c2csc(-c3cn(C)c4ccc(OC)cc34)n2)cc2cccnc21`, the growth was 80.2%.
The figure for `CCOC(=O)CSc1ncnc2c1c(-c1ccccc1)c(-c1ccccc1)n2-c1ccc(C)cc1` is 64.3%.
For `COc1cc2oc(-c3cccc(NC(=O)c4cccc(Br)c4)c3)cc(=O)c2c(OC)c1OC`, the growth was 54.2%.
`Cc1ccc(Cl)cc1Nc1nc(C(F)(F)F)ccc1C(=O)N/N=C/c1cccnc1`: the growth is 36.4%.
The figure for `Cn1c(=O)c2c(nc(NC3=NS(=O)(=O)c4ccccc43)n2CC(=O)N2CCc3ccccc32)n(C)c1=O` is 96.9%; for `Cc1cccc(Cl)c1NC(=O)c1ccc2nc(NC(=O)NCCN(C)C)sc2c1` it is 92%; for `CCOC(=O)c1c(C)nc2c(c1N)CC(=O)N2Cc1cc(F)cc(Cl)c1` it is 93.2%.
The figure for `COC(C(=O)[C@@H](O)[C@@H](C)O)[C@@H]1Cc2cc3cc(O[C@H]4C[C@@H](O[C@H]5C[C@@H](O)[C@H](O)C(C)O5)[C@H](O)C(C)O4)cc(O)c3c(O)c2C(=O)[C@H]1O[C@H]1C[C@@H](O[C@H]2C[C@@H](O[C@H]3C[C@@H](OC)[C@H](O)C(C)O3)[C@@H](O)C(C)O2)[C@H](O)C(C)O1` (stereo partly drawn) is 33%; for `CN([O-])c1nc(N(C)[O-])nc(N2CCOCC2)n1.CN([O-])c1nc(N(C)[OH2+])nc(N2CCOCC2)n1.[Fe+3]` it is 99.9% [100 µM]; for `CCOP(=O)(OCC)c1nc(-c2ccccc2)oc1NCc1cccnc1` it is 103%.
With `CCn1c(SCC(=O)c2ccc(Br)cc2)nnc1-c1ccncc1`, the growth was 107%.
For `CCCCNc1ccc(C#N)c(OCCN(CC)CC)c1`, the growth is 105%.
The figure for `N#Cc1c(-c2ccc(Cl)cc2)nc(NN=Cc2cccc(O)c2)nc1N1CCOCC1` is 78.3%; for `CS(=O)(=O)Nc1cc(-c2ccc3ncnc(Nc4c(Cl)ccc5c4OCO5)c3c2)cnc1Cl` it is 9.89% (active); for `Fc1cccc(CNc2c3ccccc3nc3ccccc23)c1F` it is 49%.
The figure for `COC(=O)CNC(=O)[C@H](Cc1ccccc1)NCc1ccncc1` is 99.3%; for `O=C(NCCCN1CCOCC1)c1cccc(N2C(=O)/C(=C/c3ccc(F)cc3)SC2=S)c1` it is 93.6%; for `O=[N+]([O-])/C(=C/C=C/c1ccccc1)c1ccccc1` it is 66.5%.
As for `Cn1cc(-c2csc(-c3c[nH]c4ccc(Br)cc34)n2)c2cnccc21`, the figure is -87.2% (active); as for `C=C(C)[C@@H]1CC[C@]2(C(=O)N3CCN(C)CC3)CC[C@]3(C)[C@H](CC[C@@H]4[C@@]5(C)CC(=C/c6ccncc6)/C(=N/O)C(C)(C)[C@@H]5CC[C@]43C)[C@@H]12`, 74.7%.
Regarding `COc1cc(N2C(=O)[C@H](O)C2c2ccc(SC)cc2)cc(OC)c1OC` (stereo partly drawn), the growth was 28.7%.
`CCCCC(=O)c1ccco1`: the growth was 87.9%.
The figure for `C=C(C)[C@@H]1CC[C@]2(C)[C@H](CC=C3[C@@H]4[C@H](C)[C@@H](C)CC[C@]4(CO)CC[C@]32C)[C@@]1(C)CCCN` is -4.38% (active); for `COc1ccc2[nH]cc(-c3nc(-c4c[nH]c5ccncc45)cs3)c2c1` it is 71.9%; for `Oc1ccc(CN2CCC(N3CCCCC3)CC2)c2cccnc12` it is 22.2%.
Consider `CC(C)(C)c1cc(-c2nc3ccc(N4CCN(S(C)(=O)=O)CC4)cc3[nH]2)cc(C(C)(C)C)c1O`, for which the growth was 97.7%.
The figure for `COc1ccc2c(c1)c(-c1noc(C(=O)c3cn(C)c4ccc(Br)cc34)n1)cn2C` is 100%; for `C[C@H](NC(=O)[C@@H](C)N)[C@H](Oc1ccc2c(cnn2-c2ccc(F)cc2)c1)c1ccc2c(c1)OCCO2` it is 42.6%; for `C=C(C)[C@@H]1CC[C@]2(C(=O)O)CC[C@]3(C)[C@H](CC[C@@H]4[C@@]5(C)C[C@@H](Cc6cn(CCO[C@@H]7O[C@H](COC(C)=O)[C@H](OC(C)=O)[C@H](OC(C)=O)[C@H]7OC(C)=O)nn6)[C@H](O)C(C)(C)[C@@H]5CC[C@]43C)[C@@H]12` it is 70.3%.
